The nature of test [1]: antimalarial activity against Dd2 strain (AID 2302;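 active = growth inhibition above 50% at the single 2 µM test dose, taken to imply half-maximal potency below 2 µM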;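 note: 0% = DMSO untreated growth and 100% = chloroquine plus artemisinin killed control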). The conditions noted are these: P. falciparum Dd2 in RBCs, LDH growth readout, 72 h; at 2 µM; active compounds read high.
Test [2] in a line: human hepatoma cell viability loss – ATP luminescence, cytotoxicity control for P. falciparum antimalarial project, primary screen (AID 2303;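 active = inhibition above 50%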;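 note: 0% = DMSO wells and 100% = digitonin-killed cells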). The conditions noted are these: HepG2 viability, 24-48 h, at 10 µM, active compounds read high.
Test [3] has as its target L-lactate dehydrogenase (Plasmodium falciparum (isolate CDC / Honduras)) (UniProt Q27743). The test can be described thus: PfLDH activity inhibition – cell lysate, 3D7 strain, counter-screen for P. falciparum growth inhibition project (AID 2304).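 Note: 0% = vehicle and 100% = reference inhibitor.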 The conditions noted are these: P. falciparum 3D7 crude extract, LDH APAD/NBT absorbance; at 2 µM; active compounds read high. A general note: Counterscreens check selectivity or assay interference.

Test [4] in a line: inhibition of 3D7 malaria parasite growth – strain 3D7 (AID 2306).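 Note: 0% = DMSO wells and 100% = chloroquine plus artemisinin control wells.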 The conditions noted are these: P. falciparum 3D7 erythrocytic growth, LDH absorbance, 72 h; at 2 µM; active compounds read high.
Test [5] addresses Calcium-dependent protein kinase 1 (Plasmodium falciparum (isolate 3D7)) (UniProt P62344). Nature of the test: PfCDPK1 kinase inhibitors, biochemical, TCAMS library (AID 1159585; cut-off not given, nearly all actives have IC50 up to about 0.98 µM;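 note: inhibitors leave more ATP so luminescence rises with inhibition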). The conditions noted are these: recombinant PfCDPK1, Kinase-Glo ATP depletion luminescence.
Test [6] has as its target Plasmodium falciparum protein kinase 6 (PK6, PF3D7_1337100) (UniProt Q8IDW1). The test can be described thus: PfPK6 kinase inhibitors, biochemical, TCAMS library (AID 1159586). The conditions noted are these: recombinant PfPK6, Kinase-Glo ATP depletion luminescence. For orientation: In Kinase-Glo more light means more ATP remaining.
The target of test [7] is Protein kinase 7 (PK7), Plasmodium falciparum 3D7 (PF3D7_0213400) (UniProt Q7YTF7). The test can be described thus: inhibition of Plasmodium PK7 catalytic activity – biochemical, TCAMS antimalarial set, Kinase-Glo luminescence (AID 1159587). The conditions noted are these: recombinant PfPK7, Kinase-Glo ATP depletion luminescence.
Test [8] has as its target Calcium-dependent protein kinase 4 (Plasmodium falciparum (isolate 3D7)) (UniProt Q8IBS5). The test can be described thus: PfCDPK4 kinase inhibitors, biochemical, TCAMS library (AID 1159588; cut-off not given, nearly all actives have IC50 up to about 0.91 µM). The conditions noted are these: recombinant PfCDPK4, Kinase-Glo ATP depletion luminescence.

What is called inhibition is the drop in the measured response relative to a control, in per cent.

A number with no mark means an inactive call. For some of these results: Potency and affinity values are given separately. Calls of active or inactive are those of the source. Unless noted, the rule behind the calls is not given here.

Sequence of L-lactate dehydrogenase (Plasmodium falciparum (isolate CDC / Honduras)) (Q27743 whole entry, looked up): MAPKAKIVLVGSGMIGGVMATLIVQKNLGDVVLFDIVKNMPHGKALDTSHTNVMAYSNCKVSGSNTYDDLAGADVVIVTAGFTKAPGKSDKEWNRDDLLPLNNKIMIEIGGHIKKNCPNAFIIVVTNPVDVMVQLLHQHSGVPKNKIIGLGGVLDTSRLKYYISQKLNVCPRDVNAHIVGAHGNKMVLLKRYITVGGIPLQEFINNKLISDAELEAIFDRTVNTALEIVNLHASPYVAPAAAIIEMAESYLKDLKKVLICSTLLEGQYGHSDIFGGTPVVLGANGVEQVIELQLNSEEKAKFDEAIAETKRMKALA
Sequence of Plasmodium falciparum protein kinase 6 (PK6, PF3D7_1337100) (Q8IDW1 1-305): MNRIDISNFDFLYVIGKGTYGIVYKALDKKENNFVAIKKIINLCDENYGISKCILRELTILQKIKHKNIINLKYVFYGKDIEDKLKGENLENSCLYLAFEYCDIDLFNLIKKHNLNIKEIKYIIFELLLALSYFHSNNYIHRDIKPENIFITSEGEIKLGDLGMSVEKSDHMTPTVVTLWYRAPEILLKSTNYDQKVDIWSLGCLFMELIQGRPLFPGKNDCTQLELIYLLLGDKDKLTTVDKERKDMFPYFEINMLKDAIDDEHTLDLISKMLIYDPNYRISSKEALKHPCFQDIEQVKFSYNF
Sequence of Protein kinase 7 (PK7), Plasmodium falciparum 3D7 (PF3D7_0213400) (Q7YTF7 1-343): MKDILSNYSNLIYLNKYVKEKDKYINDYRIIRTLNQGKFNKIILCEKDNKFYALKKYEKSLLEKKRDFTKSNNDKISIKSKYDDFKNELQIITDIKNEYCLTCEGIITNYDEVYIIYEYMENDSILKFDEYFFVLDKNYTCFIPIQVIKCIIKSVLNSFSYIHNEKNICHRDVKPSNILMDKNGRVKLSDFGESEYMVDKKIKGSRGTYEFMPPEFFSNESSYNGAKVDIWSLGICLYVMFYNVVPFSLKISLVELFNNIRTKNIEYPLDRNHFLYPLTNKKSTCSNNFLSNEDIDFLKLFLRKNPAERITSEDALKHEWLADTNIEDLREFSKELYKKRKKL
Sequence of Calcium-dependent protein kinase 4 (Plasmodium falciparum (isolate 3D7)) (Q8IBS5 whole entry, looked up): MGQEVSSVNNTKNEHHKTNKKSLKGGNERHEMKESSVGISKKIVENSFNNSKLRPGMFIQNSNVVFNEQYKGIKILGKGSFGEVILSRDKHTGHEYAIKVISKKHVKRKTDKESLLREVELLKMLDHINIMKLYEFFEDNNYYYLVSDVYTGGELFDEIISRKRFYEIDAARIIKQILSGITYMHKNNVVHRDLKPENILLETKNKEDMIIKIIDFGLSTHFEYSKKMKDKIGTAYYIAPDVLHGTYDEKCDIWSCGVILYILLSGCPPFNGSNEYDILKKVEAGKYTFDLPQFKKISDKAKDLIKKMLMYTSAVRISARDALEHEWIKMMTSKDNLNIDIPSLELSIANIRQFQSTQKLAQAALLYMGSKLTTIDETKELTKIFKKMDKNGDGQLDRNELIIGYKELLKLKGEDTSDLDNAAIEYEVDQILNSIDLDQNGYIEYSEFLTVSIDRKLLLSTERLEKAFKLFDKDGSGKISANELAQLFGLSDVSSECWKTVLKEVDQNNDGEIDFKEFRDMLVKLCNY
Sequence of Calcium-dependent protein kinase 1 (Plasmodium falciparum (isolate 3D7)) (P62344 whole entry, looked up): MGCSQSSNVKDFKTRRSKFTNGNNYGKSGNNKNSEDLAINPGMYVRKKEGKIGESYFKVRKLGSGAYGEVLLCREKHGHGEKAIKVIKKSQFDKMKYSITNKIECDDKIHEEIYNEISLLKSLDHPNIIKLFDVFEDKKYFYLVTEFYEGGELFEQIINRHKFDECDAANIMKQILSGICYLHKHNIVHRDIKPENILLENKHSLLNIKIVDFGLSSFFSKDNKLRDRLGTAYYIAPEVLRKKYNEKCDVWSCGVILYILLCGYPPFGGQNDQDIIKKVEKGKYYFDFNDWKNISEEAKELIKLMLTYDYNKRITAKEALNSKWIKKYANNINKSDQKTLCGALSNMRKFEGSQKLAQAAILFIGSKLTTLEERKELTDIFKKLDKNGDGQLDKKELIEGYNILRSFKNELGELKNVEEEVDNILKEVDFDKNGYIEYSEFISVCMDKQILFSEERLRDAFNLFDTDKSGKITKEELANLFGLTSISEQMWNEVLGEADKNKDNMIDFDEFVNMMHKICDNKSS

For the compound `Cc1cc(N(CCO)CCCN2CCCCC2)nc(Nc2ccc(Cl)cc2)n1`, the growth inhibition is 18% in test [1] and 100% (active) in test [4]. In addition, the inhibition in test [2] was 12%; in test [3], -9%. In addition, the result in test [5], in test [6], in test [7] and in test [8] was inactive.
Take `Cc1nn(CC(O)Cn2c3ccc(Br)cc3c3cc(Br)ccc32)c(C)c1Br` (stereo not given): the growth inhibition in test [1] was 81% (active); in test [4] it was 98% (active). Further, the values for the inhibition in test [2] and in test [3] were 4% and 1%, respectively. Also, the result in test [5], in test [6], in test [7] and in test [8] was inactive.
As for `O=C(/C=C/c1ccc(Cl)cc1)NCCCCCN1CCN(C(=O)C=Cc2ccc(Cl)c(Cl)c2)CC1`, the growth inhibition in test [1] is 0%; in test [4] it was 92% (active). Further, the inhibition in test [2] is 30%; in test [3], 5%. For the same compound, the outcome in test [5], in test [6], in test [7] and in test [8] was inactive.
As for `Cc1[nH]c(C)c(-c2ccc(OCCCc3ccccn3)cc2)c(=O)c1Br`, the figures for the growth inhibition in test [1] and in test [4] were 97% (active) and 98% (active), respectively. Moreover, the inhibition in test [2] was -8%; in test [3], 5%. Further, the outcome in test [5], in test [6], in test [7] and in test [8] was inactive.
Regarding `Cc1nc(N)nc(N)c1OCCCOc1ccccc1Br`, the growth inhibition was 96% (active) in test [1] and 94% (active) in test [4]. Also, the inhibition in test [2] was 57% (active); in test [3] it was -3%. In addition, the outcome in test [5], in test [6], in test [7] and in test [8] was inactive.
`COc1ccc2nccc([C@@H](O)CN3CCC(NC(=O)c4nc(Cl)c(Cl)c(N)c4Cl)CC3)c2c1`: the growth inhibition in test [1] was 17%; in test [4], 87% (active). Besides, the results for the inhibition in test [2] and in test [3] were 16% and 2%, respectively. The result in test [5], in test [6], in test [7] and in test [8] was inactive.
For the compound `CC(=O)c1nccc(C)c1N`, the growth inhibition in test [1] was -1%; in test [4] it was 92% (active). For the same compound, the inhibition in test [2] was 10%; in test [3], 1%. Also, the outcome in test [5], in test [6], in test [7] and in test [8] was inactive.
As for `FC(F)(F)c1ccc2nccc(NN=Cc3ccccc3Cl)c2c1`, the values for the growth inhibition in test [1] and in test [4] were 83% (active) and 101% (active), respectively. Further, the inhibition in test [2] was -6%; in test [3] it was 5%. Moreover, the outcome in test [5], in test [6], in test [7] and in test [8] was inactive.
Take `CC(C)(C)CC(C)(C)c1ccc(O)c(CNC2CCCCC2)c1`: the growth inhibition in test [1] was 99% (active); in test [4], 98% (active). Besides, the inhibition in test [2] is 92% (active); in test [3], 4%. For the same compound, the outcome in test [5], in test [6], in test [7] and in test [8] was inactive.
As for `CCCC(C)N(Cc1ccc(C(C)(C)C)cc1)C(=O)c1ccc(OC)cc1` (stereo not given), the results for the growth inhibition in test [1] and in test [4] were 98% (active) and 100% (active), respectively. Moreover, the results for the inhibition in test [2] and in test [3] were 7% and -2%, respectively. Further, the result in test [5], in test [6], in test [7] and in test [8] was inactive.
`Nc1nc(N)c2c(ccc3c2ccn3C2C=CCCC2)n1` (stereo not given): the growth inhibition is 65% (active) in test [1] and 94% (active) in test [4]. In addition, the inhibition was 68% (active) in test [2] and -2% in test [3]. Besides, the outcome in test [5], in test [6], in test [7] and in test [8] was inactive.
As for `CN(C)Cc1ccc2cc(NC(=O)c3ccc(-c4ccc(Cl)cc4)cc3)ccc2c1`, the values for the growth inhibition in test [1] and in test [4] were 22% and 92% (active), respectively. Also, the inhibition in test [2] was 21%; in test [3], -3%. For the same compound, the outcome in test [5], in test [6], in test [7] and in test [8] was inactive.
As to `COc1cc(NC(=O)c2ccc3oc4ccccc4c3c2)ccc1OCCN1CCCCC1`, the figures for the growth inhibition in test [1] and in test [4] were 11% and 89% (active), respectively. The inhibition in test [2] is 12%; in test [3], -4%. For the same compound, the outcome in test [5], in test [6], in test [7] and in test [8] was inactive.
`CCCCCCNC[C@@H](O)[C@H](Cc1ccccc1)NC(=O)c1cc(NCC)cc(N2CCCCS2(=O)=O)c1`: the figures for the growth inhibition in test [1] and in test [4] were 98% (active) and 100% (active), respectively. Also, the inhibition was 5% in test [2] and -5% in test [3]. In addition, the outcome in test [5], in test [6], in test [7] and in test [8] was inactive.
For `COc1ccc2nc3cc(Cl)ccc3c(NCc3ccccc3)c2c1`, the results for the growth inhibition in test [1] and in test [4] were 50% (active) and 101% (active), respectively. The inhibition in test [2] was 8%; in test [3] it was 5%. Also, the result in test [5], in test [6], in test [7] and in test [8] was inactive.
For `COc1ccc2nc(C)cc(Nc3ccc(Cl)c(Cl)c3)c2c1`, the growth inhibition in test [1] is 99% (active); in test [4], 100% (active). Further, the inhibition in test [2] is 30%; in test [3], -8%. For the same compound, the outcome in test [5], in test [6], in test [7] and in test [8] was inactive.
Regarding `NC(N)=Nc1nc(CCCCCCCCc2csc(N=C(N)N)n2)cs1`, the growth inhibition in test [1] is 28%; in test [4], 100% (active). Also, the inhibition in test [2] was 27%; in test [3], 0%. Further, the outcome in test [5], in test [6], in test [7] and in test [8] was inactive.
Consider `CCS(=O)(=O)N1CCN(c2nc(-c3ccccc3)nc(COC)c2Cc2ccccc2F)CC1`, for which the growth inhibition is 34% in test [1] and 82% (active) in test [4]. For the same compound, the figures for the inhibition in test [2] and in test [3] were -2% and 0%, respectively. Also, the outcome in test [5], in test [6], in test [7] and in test [8] was inactive.
For `Brc1cc(Br)c2c(c1)C(NCCCNc1nc3ncccc3[nH]1)CCN2` (stereo not given), the growth inhibition in test [1] was 83% (active); in test [4], 99% (active). In addition, the inhibition in test [2] was 5%; in test [3], 1%. Further, the result in test [5], in test [6], in test [7] and in test [8] was inactive.
As to `Cc1cccc2[nH]c(-c3cccc(-c4ccc(NC(=O)c5cccnc5)cc4)c3)nc12`, the values for the growth inhibition in test [1] and in test [4] were 45% and 100% (active), respectively. The inhibition in test [2] was 64% (active); in test [3], -1%. The outcome in test [5], in test [6], in test [7] and in test [8] was inactive.

Values taken from PubChem BioAssay.
